Compound activity: PubChem BioAssay, Broad Institute
miR122 inh = miR-122 sensor activation | Huh7 psiCHECK-miR122 Renilla luciferase sensor, 48 h | 340,000 tested, 0.14% active | activation, % at 12.5 µM;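 active means mean activation of 30% or more, with every replicate also reaching 30%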;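 further: 0% = median of neutral control wells and 100% = median of positive control wells; higher luciferase signal means stronger suppression of miR-122 activity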
* hit, by the source's call. The full list was thinned out, with hits kept by preference.

SMILES	miR122 inh
CCOc1ccc(S(=O)(=O)Nc2cccc(Cl)c2)cc1	-90.2
CCCNC(=O)N(C)C[C@@H]1Oc2cc(C#CCOC)ccc2S(=O)(=O)N([C@@H](C)CO)C[C@@H]1C	6.7
C[C@@H]1CN([C@@H](C)CO)S(=O)(=O)c2ccc(-c3cccc(C#N)c3)cc2O[C@@H]1CN(C)C(=O)Nc1ccccc1F	-27.6
C[C@@H]1CN([C@H](C)CO)S(=O)(=O)c2ccc(C#Cc3cccnc3)cc2O[C@@H]1CN(C)C(=O)C1CC1	13.1
CCCC#Cc1ccc2c(c1)O[C@H](CN(C)C(=O)CC)[C@H](C)CN([C@@H](C)CO)S2(=O)=O	-1.2
c1ccc(CCCNCCCn2cnc3c(OCc4ccccc4)ncnc32)cc1	33.5*
C[C@@H]1CN([C@@H](C)CO)C(=O)c2cc(-c3ccc(F)cc3)cnc2O[C@H]1CN(C)Cc1cccnc1	2.3
CC(=O)NC(c1ccc(C)cc1)c1cc(Cl)c2cccnc2c1O (stereo not given)	30.8*
C[C@H]1CN([C@@H](C)CO)S(=O)(=O)c2ccc(C#Cc3ccncc3)cc2O[C@@H]1CN(C)S(=O)(=O)c1ccccc1	-105.5
C[C@H]1CN([C@@H](C)CO)C(=O)c2cc(Br)cnc2O[C@@H]1CN(C)Cc1ccc2c(c1)OCO2	9.0
C[C@H](CO)N1C[C@H](C)[C@@H](CN(C)C(=O)CN2CCOCC2)Oc2cc(C#Cc3cccc(F)c3)ccc2S1(=O)=O	3.0
C[C@@H]1CN([C@H](C)CO)S(=O)(=O)c2ccc(-c3ccncc3)cc2O[C@H]1CN(C)C(=O)C1CC1	-13.2
C[C@H]1CN([C@@H](C)CO)S(=O)(=O)c2ccc(-c3ccncc3)cc2O[C@H]1CN(C)Cc1cncnc1	-8.2
Cc1ccc(-c2cnc3c(c2)C(=O)N([C@H](C)CO)C[C@H](C)[C@H](CN(C)C(=O)c2ccncc2)O3)cc1	-3.1
C/C=C/c1ccc2c(c1)O[C@H](CN(C)C(=O)Nc1ccc(OC)cc1)[C@H](C)CN([C@H](C)CO)S2(=O)=O	-0.2
CCC(=O)N(C)C[C@H]1Oc2ncc(C#Cc3ccc(OC)cc3)cc2C(=O)N([C@H](C)CO)C[C@H]1C	-4.0
C[C@H]1CN([C@@H](C)CO)S(=O)(=O)c2ccc(C3=CCCCC3)cc2O[C@@H]1CN(C)S(C)(=O)=O	-9.8
C[C@H]1CN([C@@H](C)CO)S(=O)(=O)c2ccc(C#Cc3cccnc3)cc2O[C@@H]1CN(C)C(=O)C1CC1	-15.0
CC(C)C#Cc1cnc2c(c1)C(=O)N([C@@H](C)CO)C[C@@H](C)[C@H](CN(C)C(=O)c1ccccc1)O2	6.7
CCOc1ccc(NS(=O)(=O)c2ccc(NC(=S)NC(=O)C(C)C)cc2)cc1	-115.1
C[C@H](CO)N1C[C@H](C)[C@@H](CN(C)C(=O)Nc2ccccc2)Oc2ccc(NC(=O)Cc3ccccc3)cc2CC1=O	0.1
C[C@H]1CN([C@@H](C)CO)C(=O)Cc2cc(NC(=O)Nc3ccc(C(F)(F)F)cc3)ccc2O[C@H]1CN(C)S(=O)(=O)c1ccc(F)cc1	-98.5
Cc1ccc(-n2c(Cc3ccccc3)n[nH]c2=S)cc1	41.0*
COc1ccc(NC(=O)Nc2ccc3c(c2)C(=O)N([C@@H](C)CO)C[C@H](C)[C@H](CN(C)Cc2ccc(C(F)(F)F)cc2)O3)cc1	-149.5
CC(C)CC#Cc1ccc([C@H]2[C@@H](CO)N3CCCCN(S(=O)(=O)Cc4ccccc4)C[C@H]23)cc1	34.5*
SMILES	miR122 inh
CCC(=O)Nc1ccc2c(c1)OC[C@@H](C)NC[C@H](C)[C@H](OC)CN(C)C2=O	-0.8
C[C@H]1CN([C@@H](C)CO)C(=O)c2cc(C#Cc3cccc(F)c3)cnc2O[C@H]1CN(C)C(=O)C1CC1	6.8
COc1ccc(NC(=O)N2CCCCN3[C@@H](CO)[C@H](c4ccc(C#CCC(C)C)cc4)[C@@H]3C2)cc1	33.2*
COCC(=O)Nc1ccc2c(c1)C(=O)N(C)[C@@H]1CC[C@@H](CC(=O)NC3CCCC3)O[C@H]1CO2	53.3*
C[C@@H]1CN([C@H](C)CO)C(=O)c2cc(-c3ccccc3)cnc2O[C@H]1CN(C)C(=O)Nc1ccc2c(c1)OCO2	-4.9
Cc1ccc(S(=O)(=O)N(C)C[C@@H]2Oc3ncc(C#CCC(C)C)cc3C(=O)N([C@H](C)CO)C[C@@H]2C)cc1	-7.2
C[C@H]1CN([C@@H](C)CO)S(=O)(=O)c2ccc(C#Cc3ccncc3)cc2O[C@@H]1CN(C)C(=O)c1ccncc1	-17.8
CCOC(=O)c1ccc(-n2ccnc2)c(NC(=O)c2cccc(Br)c2)c1	-128.3
CCCNC(=O)N(C)C[C@@H]1Oc2cc(C#CC(C)C)ccc2S(=O)(=O)N([C@H](C)CO)C[C@@H]1C	-8.9
CC(C)CC#Cc1cnc2c(c1)C(=O)N([C@@H](C)CO)C[C@@H](C)[C@@H](CN(C)C(=O)Nc1cccc(F)c1)O2	0.3
C[C@H](CO)N1C[C@H](C)[C@@H](CN(C)Cc2ccc(-c3ccccc3)cc2)Oc2ccc(NC(=O)Cc3ccccc3)cc2CC1=O	34.8*
COc1ccc(NC(=O)N(C)C[C@H]2Oc3ccc(NC(=O)Nc4ccc(C(F)(F)F)cc4)cc3CC(=O)N([C@@H](C)CO)C[C@H]2C)cc1	-200.8
